Reference: PubChem BioAssay (EPA / NIEHS)
Several values for one entry are separate records, joined by “and”; a condition that tells them apart may be missing. Equal entries are not always repeated. Inconclusive results are not listed. More than one record can exist for a structure, and the calls need not agree. Activity calls are given as the source filed them. Rule for the calls, unless noted: active = hit-call score of the fitted dose curve at least 0.9, where 1 is the maximum; inconclusive = response in the unintended direction; inactive = score below 0.9.

Legend:
[1] = biological target: Estrogen receptor (Homo sapiens) (UniProt P03372); test: OT_ERa_GFPERaERE_0480: Odyssey Thera (OT) 8-hour HeLa Transcription Induction Assay for Estrogen Receptor (AID 2283381; active = hit-call score of the fitted dose curve at least 0.9, where 1 is the maximum; inactive = score below 0.9)
In short: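 An 8 h HeLa transcription-induction format with a GFP reporter under ERE control, read by fluorescence microscopy; single endpoint fitted positively with DMSO as baseline.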

[2] = biological target: Estrogen receptor (Homo sapiens) (UniProt P03372); test: OT_ERa_GFPERaERE_0120: Odyssey Thera (OT) 2-hour HeLa Transcription Induction Assay for Estrogen Receptor (AID 2283382)
In short: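 Two-hour compound treatment of HeLa cells preceded microscopy imaging of an inducible fluorescent reporter. Image-based quantification gave one endpoint, analysed for signal increase relative to DMSO controls.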

[3] = biological target: Retinoic acid receptor RXR-alpha (Homo sapiens) (UniProt P19793); test: OT_NURR1_NURR1RXRa_0480: Odyssey Thera (OT) 8-hour HEK293T Protein Complementation Assay for Nurr1/retinoid X receptor (RXR) (AID 2283385)
In short: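 Gain in fluorescent complementation signal over DMSO, measured 8 hours after chemical dosing of human kidney HEK293T cells, indicated enhanced Nurr1–RXRα association.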

[4] = biological target: Retinoic acid receptor RXR-alpha (Homo sapiens) (UniProt P19793); test: OT_NURR1_NURR1RXRa_1440: Odyssey Thera (OT) 24-hour HEK293T Protein Complementation Assay for Nurr1/retinoid X receptor (RXR) (AID 2283386)
In short: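 Cell-based binding reporter: HEK293T cells, 24 h exposure, fluorescence-detected fragment complementation, DMSO as baseline.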

[5] = biological target: Peroxisome proliferator-activated receptor gamma (Homo sapiens) (UniProt P37231); test: OT_PPARg_PPARgSRC1_0480: Odyssey Thera (OT) 8-hour Protein-Complementation Assay for Peroxisome Proliferator-activated Receptor Gamma / SRC-1 Co-activator (AID 2283387);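 note: nuclear to cytoplasmic split Venus YFP fluorescence ratio reporting PPARg SRC-1 interaction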
In short: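 Split-YFP (IFP1/IFP2) PPARg/SRC-1 reporter, HEK293T, 37 °C, 5% CO2; 8 h compound; formaldehyde fix + Draq5; high-content imaging, N/C ratio, ≥350 cells/image, positive direction vs DMSO.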

[6] = biological target: Peroxisome proliferator-activated receptor gamma (Homo sapiens) (UniProt P37231); test: OT_PPARg_PPARgSRC1_1440: Odyssey Thera (OT) 24-hour Protein-Complementation Assay for Peroxisome Proliferator-activated Receptor Gamma/ SRC-1 Co-activator (AID 2283388);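 note: nuclear to cytoplasmic ratio of reconstituted Venus YFP fluorescence in fixed imaged cells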
In short: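 Protein-fragment complementation between PPARg and coactivator SRC-1 was measured by fluorescence imaging in transiently transfected HEK293T cells after 24 h treatment. Signal was quantified as N/C ratio in the 488 nm channel, with DMSO as negative control.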

[7] = biological target: Agonist Androgen Response Element (ARE), AR (gene 367) (UniProt P10275); test: OT_AR_ARELUC_AG_1440: Odyssey Thera (OT) 24-hour CHO-K1 Luciferase Assay for Agonist Androgen Response Element (ARE) (AID 2283379)
In short: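 Gain-of-signal reporter endpoint: cells (CHO-K1, hamster) are treated 24 h, luciferin/ATP reagent added, and luminescence compared with DMSO baseline.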

[8] = biological target: Bile acid receptor (Homo sapiens) (UniProt Q96RI1); test: OT_FXR_FXRSRC1_0480: Odyssey Thera (OT) 8-hour HEK293T Protein-Complementation Assay for Farnesoid X receptor/SRC-1 Co-activator (AID 2283383)
In short: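 Readings were taken 8 h after dosing HEK293T cells in a split-reporter complementation format pairing FXR with SRC-1. Increased fluorescence relative to DMSO-treated wells defined activity.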

[9] = biological target: Bile acid receptor (Homo sapiens) (UniProt Q96RI1); test: OT_FXR_FXRSRC1_1440: Odyssey Thera (OT) 24-hour HEK293T Protein-Complementation Assay for Farnesoid X receptor/SRC-1 Co-activator (AID 2283384)
In short: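 Single endpoint, analysed for increased fluorescence against DMSO controls. HEK293T cells carrying FXR and SRC-1 linked to complementary reporter halves were exposed to chemicals for 24 h before reading.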

Measured: AC50

Estrogen receptor (Homo sapiens), sequence (P03372 whole entry, looked up): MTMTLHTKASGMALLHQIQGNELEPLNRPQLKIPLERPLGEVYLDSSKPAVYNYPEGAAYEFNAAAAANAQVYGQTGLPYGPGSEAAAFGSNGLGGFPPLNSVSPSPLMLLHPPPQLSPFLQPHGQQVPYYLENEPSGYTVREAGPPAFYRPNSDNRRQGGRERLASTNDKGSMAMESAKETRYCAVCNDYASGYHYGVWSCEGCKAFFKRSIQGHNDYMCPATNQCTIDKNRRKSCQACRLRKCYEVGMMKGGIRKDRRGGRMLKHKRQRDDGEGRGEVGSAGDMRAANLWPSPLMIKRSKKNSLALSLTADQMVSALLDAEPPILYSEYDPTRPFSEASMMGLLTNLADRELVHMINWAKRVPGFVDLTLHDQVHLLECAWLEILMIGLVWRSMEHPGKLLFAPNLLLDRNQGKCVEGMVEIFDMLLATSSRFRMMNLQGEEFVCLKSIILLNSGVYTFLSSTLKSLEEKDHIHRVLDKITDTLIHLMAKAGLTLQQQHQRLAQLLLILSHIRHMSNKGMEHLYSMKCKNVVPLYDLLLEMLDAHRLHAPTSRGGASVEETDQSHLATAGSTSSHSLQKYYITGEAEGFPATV
Retinoic acid receptor RXR-alpha (Homo sapiens), sequence (P19793 whole entry, looked up, the tested form may be a part): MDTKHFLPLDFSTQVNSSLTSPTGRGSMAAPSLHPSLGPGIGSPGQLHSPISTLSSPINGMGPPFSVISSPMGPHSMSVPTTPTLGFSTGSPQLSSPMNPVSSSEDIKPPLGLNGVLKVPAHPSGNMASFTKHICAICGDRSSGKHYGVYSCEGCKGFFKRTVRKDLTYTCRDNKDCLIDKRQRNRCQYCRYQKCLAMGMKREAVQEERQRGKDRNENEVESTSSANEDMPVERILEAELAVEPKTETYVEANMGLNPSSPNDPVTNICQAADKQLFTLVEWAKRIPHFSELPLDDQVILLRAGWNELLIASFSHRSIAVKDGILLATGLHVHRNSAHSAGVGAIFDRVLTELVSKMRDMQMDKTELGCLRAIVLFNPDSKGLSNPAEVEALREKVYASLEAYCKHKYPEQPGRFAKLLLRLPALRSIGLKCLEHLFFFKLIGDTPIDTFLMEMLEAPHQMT
Agonist Androgen Response Element (ARE), AR (gene 367), sequence (P10275 whole entry, looked up): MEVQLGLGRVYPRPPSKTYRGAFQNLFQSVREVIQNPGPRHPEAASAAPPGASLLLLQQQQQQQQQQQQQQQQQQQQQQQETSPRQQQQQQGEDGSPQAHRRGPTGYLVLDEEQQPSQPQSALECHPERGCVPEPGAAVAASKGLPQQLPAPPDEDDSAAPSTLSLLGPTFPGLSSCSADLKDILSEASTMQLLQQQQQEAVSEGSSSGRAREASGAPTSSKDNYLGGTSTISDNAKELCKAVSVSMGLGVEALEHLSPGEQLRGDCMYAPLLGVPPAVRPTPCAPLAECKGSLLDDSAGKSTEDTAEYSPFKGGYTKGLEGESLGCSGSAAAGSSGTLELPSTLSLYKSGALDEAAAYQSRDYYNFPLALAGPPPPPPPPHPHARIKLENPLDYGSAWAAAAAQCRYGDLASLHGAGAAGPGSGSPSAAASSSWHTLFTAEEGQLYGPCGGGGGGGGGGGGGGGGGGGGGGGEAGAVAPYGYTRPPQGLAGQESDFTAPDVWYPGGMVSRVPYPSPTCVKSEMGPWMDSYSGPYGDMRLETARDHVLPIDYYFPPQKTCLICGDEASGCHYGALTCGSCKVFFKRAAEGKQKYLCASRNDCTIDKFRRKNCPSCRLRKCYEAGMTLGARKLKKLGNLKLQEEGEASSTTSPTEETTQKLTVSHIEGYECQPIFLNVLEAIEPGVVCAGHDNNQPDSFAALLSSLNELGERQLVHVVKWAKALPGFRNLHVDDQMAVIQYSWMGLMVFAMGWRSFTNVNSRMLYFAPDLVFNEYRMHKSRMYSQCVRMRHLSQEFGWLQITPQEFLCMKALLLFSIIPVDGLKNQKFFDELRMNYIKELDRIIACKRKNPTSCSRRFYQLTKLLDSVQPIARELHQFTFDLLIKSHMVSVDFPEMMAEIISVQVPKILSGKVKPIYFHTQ
Bile acid receptor (Homo sapiens), sequence (Q96RI1 whole entry, looked up): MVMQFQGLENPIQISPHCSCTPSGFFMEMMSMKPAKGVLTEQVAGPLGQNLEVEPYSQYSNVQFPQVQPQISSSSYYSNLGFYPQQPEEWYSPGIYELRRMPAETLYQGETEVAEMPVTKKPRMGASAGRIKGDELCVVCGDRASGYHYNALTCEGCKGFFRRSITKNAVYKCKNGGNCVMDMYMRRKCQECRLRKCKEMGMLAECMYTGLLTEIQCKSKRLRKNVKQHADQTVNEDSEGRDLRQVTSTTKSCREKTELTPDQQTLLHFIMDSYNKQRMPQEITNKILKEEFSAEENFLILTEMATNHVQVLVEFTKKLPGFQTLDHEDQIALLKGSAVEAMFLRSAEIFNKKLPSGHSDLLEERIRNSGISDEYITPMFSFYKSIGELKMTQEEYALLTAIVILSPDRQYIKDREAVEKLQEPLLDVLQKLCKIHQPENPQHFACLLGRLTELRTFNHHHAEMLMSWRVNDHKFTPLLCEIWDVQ
Peroxisome proliferator-activated receptor gamma (Homo sapiens), sequence (P37231 whole entry, looked up, the tested form may be a part): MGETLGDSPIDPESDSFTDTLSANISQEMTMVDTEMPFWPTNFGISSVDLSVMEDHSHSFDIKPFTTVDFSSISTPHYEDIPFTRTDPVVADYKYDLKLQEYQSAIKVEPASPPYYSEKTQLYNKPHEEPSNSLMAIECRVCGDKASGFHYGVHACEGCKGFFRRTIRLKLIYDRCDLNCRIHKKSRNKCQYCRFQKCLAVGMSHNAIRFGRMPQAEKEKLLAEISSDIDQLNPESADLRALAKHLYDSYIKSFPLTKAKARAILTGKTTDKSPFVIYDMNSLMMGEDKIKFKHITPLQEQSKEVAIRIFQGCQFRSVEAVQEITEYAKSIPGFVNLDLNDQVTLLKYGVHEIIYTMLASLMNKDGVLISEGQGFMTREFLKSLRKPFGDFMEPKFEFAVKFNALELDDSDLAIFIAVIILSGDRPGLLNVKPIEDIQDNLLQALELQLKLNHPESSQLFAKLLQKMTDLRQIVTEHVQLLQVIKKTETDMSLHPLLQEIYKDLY

O=C(O)Cc1cc(I)c(Oc2cc(I)c(O)c(I)c2)c(I)c1
active: [1] 44.5 µM | [2] 48.3 µM | [3] 11.6 µM | [4] 6.55 µM | [5] 10.6 µM | [6] 11.8 µM

Nc1cccc2c(N)cccc12
not listed: [2] | [3] | [5]
inactive: all other assays above

OCCC(F)(F)C(F)(F)C(F)(F)C(F)(F)C(F)(F)C(F)(F)C(F)(F)C(F)(F)F
inactive: [1]
active: [7] 21.8 µM

CCCCCCCCC(=O)O
inactive: [1] | [2] | [3]

CCCCCCCCCCCCc1ccccc1S(=O)(=O)O
inactive: [7] | [9] | [6]
active: [1] 96 µM | [8] 92.9 µM

CCCCCCCCCCCCCC[N+](C)(C)C
inactive: [1]

CCCOc1sc(C(=O)N2CCC(c3cc(CN)ccc3F)CC2)c(C)c1Br
inactive: [5] | [6]

CN(C)C=O
not listed: [2] | [3] | [7]
inactive: all other assays above

OC1CCCCC1
inactive: [1] | [4] | [6]

COC(=O)CCCCC(=O)OC
inactive: [1] | [9] | [3] | [5] | [6]

CC(O)CO (stereo not given)
inactive: [1] | [8] | [9] | [6]

CC(=O)NC1(c2cccc(F)c2)CCN(CC[C@@]2(c3ccc(Cl)c(Cl)c3)CN(c3ccccc3)C(=O)CO2)CC1
active: [8] 9.52 µM | [9] 9.83 µM
inactive: [1] | [6]

CN1CCN(c2ccccc2/C=C2\SCCN(c3ccc(Cl)c(Cl)c3)C2=O)CC1
active: [1] 19.5 µM
inactive: [6]

COCC(C)O (stereo not given)
inactive: [1] | [5] | [6]

OC1CCC(C2CCCCC2)CC1 (stereo not given)
active: [8] 55.7 µM and 35.6 µM and 50 µM
inactive: [1] | [8] | [9] | [3] | [4] | [6]

C[C@@H]1C[C@H]2[C@@H]3CCC4=CC(=O)C=C[C@]4(C)[C@@]3(F)[C@@H](O)C[C@]2(C)[C@@]1(O)C(=O)COP(=O)(O)O
inactive: [1] | [4] | [6]

CCCCOCCO
inactive: [1] | [8] | [9] | [3] | [6]

CN1CCC[C@H]1c1cccnc1
inactive: [1] | [5] | [6]

CCOC(=O)CC(O)(CC(=O)OCC)C(=O)OCC
inactive: [1] | [2] | [6]

CCCCC(CC)COC(=O)CCCCC(=O)OCC(CC)CCCC (stereo not given)
inactive: [1] | [8] | [9] | [6]

CCCCCCC(=O)O
inactive: [8] | [9]

c1ccc2c(c1)Cc1ccccc1-2
inactive: [1] | [8] | [6]

ClC1=C(Cl)C(Cl)(Cl)C(Cl)=C1Cl
inactive: [1] | [2] | [6]

CCCCCCCC(=O)O
inactive: [2] | [3] | [4] | [6]
active: [1] 22.1 µM

CC1=C(/C=C/C(C)=C/C=C/C(C)=C/C(=O)O)C(C)(C)CCC1
inactive: [1] | [2] | [6]

CC#C[C@]1(O)CC[C@H]2[C@@H]3CCC4=CC(=O)CCC4=C3[C@@H](c3ccc(N(C)C)cc3)C[C@@]21C
inactive: [1] | [8] | [9] | [6]
active: [8] 4.33 µM | [9] 5.36 µM

CCCCCCCCCCCCN1CCCC1=O
inactive: [1] | [6]
active: [8] 11.6 µM | [9] 11.2 µM

Oc1cccc(O)c1
inactive: [8] | [9] | [6]
active: [1] 52.9 µM

Cc1cc(C)c(O)c(C)c1
inactive: [1] | [8] | [9] | [6]

O=C1OC2(c3ccccc31)c1cc(Br)c(O)c(Br)c1Oc1c2cc(Br)c(O)c1Br
inactive: [1] | [8] | [9]
active: [6] 73.1 µM

c1ccc2cc3c(ccc4ccccc43)cc2c1
inactive: [1] | [8] | [9] | [5] | [6]

C#C[C@]1(O)CC[C@H]2[C@@H]3CCC4=CC(=O)CC[C@@H]4[C@H]3CC[C@@]21C
inactive: [6]

COc1ccc([N+](=O)[O-])cc1N
not listed: [2] | [5] | [7]
inactive: all other assays above

CCCCCCCCCCCCCCCS(=O)(=O)Oc1ccccc1
not listed: [2] | [3] | [7]
inactive: all other assays above

CC(C)CCCCCCOC(=O)CCCCC(=O)OCCCCCCC(C)C
inactive: [1] | [8] | [6]

O=[N+]([O-])c1ccc(O)cc1
inactive: [1] | [2] | [6]

CCCCCCCCOC(=O)CCCCCCCCC(=O)OCCCCCCCC
inactive: [1] | [8] | [3] | [6]

CC(C)(C)c1ccc(O)c(C(C)(C)C)c1
inactive: [1] | [2] | [6]

CC(C)(C)c1cccc(C(C)(C)C)c1O
active: [8] 78.7 µM
inactive: [1] | [4] | [6]
